# Screens: PubChem, National Center for Advancing Translational Sciences (NCATS)
# The list is not random: actives were taken first. Their share in the collection is about 3.5%.
# Sm TGR inh: blocks Schistosoma mansoni thioredoxin glutathione reductase; purified TGR, DTNB reduction, TNB absorbance 405 nm; Potency, µM (series often up to 114 µM), for inactives: at the highest dose activity change, negative = inhibition, most hits filed as inhibitors; 360,000 tested, 3% active; also: % is scaled to controls: 0 for no effect and ±100 for the full control effect; nearly all actives have a fitted effect of over 60% in size
#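 Kinetic colorimetric format: TGR-catalysed, NADPH-driven DTNB reduction monitored via TNB absorbance. Enzyme dispensed at 20 nM; compound exposure 15 min at room temperature before reaction start.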
# LmPK inhibitor: LmPK (Leishmania mexicana) enzyme inhibition; Q27686; purified LmPK, Kinase-Glo ATP luminescence, 1 h; Potency, µM (top dose mostly 57.5 µM), inactives show at the top dose activity change, negative = inhibition, most hits filed as inhibitors; 290,000 tested, 0.37% active; also: % is scaled to controls: 0 for no effect and ±100 for the full control effect
#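 Purified LmPK (0.1 nM) converted ADP (0.1 mM) to ATP with PEP (0.5 mM) in imidazole buffer pH 7.2 with KCl and MgCl2, 1 h at room temperature. ATP was read by Kinase-Glo luminescence; data normalized to uninhibited and no-enzyme controls.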
# TbPYK inhibitor: blocks Trypanosoma brucei pyruvate kinase. Q57TT1. TbPYK enzyme, Kinase-Glo Plus ATP luminescence, 45 min. Potency, µM (series often up to 76.8 µM), for the others: top-dose activity, negative = inhibition, actives largely listed as inhibitors. 410,000 tested, 0.12% active. AID 624173; also: % is scaled to controls: 0 for no effect and ±100 for the full control effect; nearly all actives have a fitted effect of over 50% in size
#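 Luminescence from Kinase-Glo Plus, added after a 45-minute room-temperature reaction, served as the end-point read-out. The enzyme and substrate were preincubated with compound before ADP (130 uM final) initiated turnover. Concentration-effect curves came from normalized qHTS data.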
# RE007 growth inh: less growth of the S. pombe RE007 Vpr strain; Potency, µM (highest dose often 92.2 µM), without a hit: at the top dose activity change, negative = less growth, actives largely listed as inhibitors; 360,000 tested, 0.21% active; AID 651644; S. pombe RE007 Vpr strain, BacTiter-Glo ATP luminescence, 24 h; active = well fitted falling curve with a large enough effect; inconclusive = small, poorly fitted or top-dose-only effect; inactive = no such curve, though single readings can be large or run the other way; also: % is scaled to controls: 0 for no effect and ±100 for the full control effect; nearly all actives have a fitted effect of over 50% in size
#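 Fission yeast strain RE007, carrying one chromosomally integrated HIV-1 vpr copy, was seeded at OD 0.01 in PMG+AL medium with 23 nL pinned compound. After 24 h at 30 °C and 99% humidity, viability was read by BacTiter-Glo luminescence.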
# Giardia FBPA inh-1: blocks Giardia fructose-bisphosphate aldolase activity | AID 2451 | 290,000 tested, 0.71% active | Potency, µM (top dose mostly 59.6 µM), inactives show at the top dose activity, negative = inhibition, usual class: inhibitors | purified Giardia FBPA; also: % is scaled to controls: 0 for no effect and ±100 for the full control effect; nearly all actives have a fitted effect of over 55% in size
#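 Giardia FBPA (40 nM reagent) was preincubated 10 min at RT with compound (up to 57.5 uM final), then substrate plus GAPDH/TPI/NAD/arsenate coupling system with diaphorase/resazurin was added; resorufin fluorescence (525/598 nm) was read after 20 min.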
# NS1 function inh: influenza NS1 inhibition; Potency, µM (doses to about 46.1 µM), inactives show at the highest dose activity, positive = more growth; 270,000 tested, 0.4% active; calls by dose curve; also: actives are rising curves; nearly all actives have a fitted effect of over 50% in size
#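 A cell-based growth assay was used: compounds that relieve NS1-induced slow growth of budding yeast raise OD600. Assay medium was yeast nitrogen base with ammonium sulphate and -URA supplement, pH 6.0, with 2% galactose.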
# Giardia growth: blocks growth of Giardia lamblia trophozoites | shares compounds with Giardia FBPA inh-1 | Giardia lamblia trophozoite growth inhibition | Potency, µM (titrated, usually from 57.5 µM), inactives show top-dose activity change, negative = inhibition, hits mostly inhibitors | 1,500 tested, 5% active | AID 2785;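 also: trophozoites exposed to compound for 48 h at 37 °C; % is scaled to controls: 0 for no effect and ±100 for the full control effect; nearly all actives have a fitted effect of over 70% in size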
# Mammal cell tox: counter-screen for Giardia aldolase inhibitors: mammalian cell toxicity; shares compounds with Giardia FBPA inh-1; mammalian cell viability counter-screen, qHTS; Potency, µM (titrated, usually from 57.5 µM), for the others: at the top dose viability change, negative = toxicity, actives largely listed as inhibitors; 1,500 tested, 4% active; AID 2786;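 also: Chinese hamster ovary cells used as mammalian cytotoxicity surrogate; viability measured as cellular ATP by luminescence; compound exposure lasted 48 h before reading; % is scaled to controls: 0 for no effect and ±100 for the full control effect; nearly all actives have a fitted effect of over 60% in size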
# Giardia FBPA inh-2: confirmation of Giardia fructose-bisphosphate aldolase inhibitors; shares compounds with Giardia FBPA inh-1; purified Giardia aldolase enzyme activity, qHTS; Potency, µM (highest dose often 57.5 µM), for the others: top-dose activity change, negative = inhibition, hits mostly inhibitors; 1,500 tested, 5% active; also: % is scaled to controls: 0 for no effect and ±100 for the full control effect; nearly all actives have a fitted effect of over 45% in size
# Rabbit aldolase: selectivity test for Giardia aldolase inhibitors: rabbit aldolase; shares compounds with Giardia FBPA inh-1; Potency, µM (highest dose often 57.5 µM), without a hit: at the highest dose activity, negative = inhibition, actives largely listed as inhibitors; 1,500 tested, 4% active; AID 2794; Rabbit muscle FBPA enzyme inhibition, selectivity counter-screen; also: % is scaled to controls: 0 for no effect and ±100 for the full control effect; nearly all actives have a fitted effect of over 60% in size
# Target sequence (P00883 whole entry, looked up): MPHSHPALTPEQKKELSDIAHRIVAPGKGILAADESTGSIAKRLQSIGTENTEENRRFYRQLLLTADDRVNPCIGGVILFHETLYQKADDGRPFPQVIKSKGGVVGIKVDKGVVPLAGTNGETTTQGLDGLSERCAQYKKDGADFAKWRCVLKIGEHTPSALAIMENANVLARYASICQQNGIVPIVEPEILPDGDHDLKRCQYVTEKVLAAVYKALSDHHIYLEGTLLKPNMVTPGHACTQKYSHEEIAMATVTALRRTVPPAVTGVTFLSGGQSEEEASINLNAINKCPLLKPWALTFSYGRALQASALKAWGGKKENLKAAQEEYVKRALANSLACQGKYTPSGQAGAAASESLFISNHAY
# GAPDH coupling: GAPDH inhibition flagged for Giardia aldolase hits; shares compounds with Giardia FBPA inh-1; GAPDH coupling enzyme counterscreen, biochemical, qHTS; Potency, µM (top dose mostly 57.5 µM), for the others: at the top dose activity change, negative = inhibition, actives largely listed as inhibitors; 1,500 tested, 6% active; AID 2795; also: % is scaled to controls: 0 for no effect and ±100 for the full control effect; nearly all actives have a fitted effect of over 55% in size
# * hit, by the source's call; u = inconclusive; x = no result shown; [ ] = remark or other dose. Unless noted, calls follow the shape of the dose curve; as a rule, active = well fitted curve in the direction sought with a large enough effect; inconclusive = small, poorly fitted or top-dose-only effect, or another doubt; inactive = no such curve, though single readings can be large; an effect the other way counts as inactive or inconclusive. Potency is read from the fitted curve at half-maximal effect.
SMILES,Sm TGR inh,LmPK inhibitor,TbPYK inhibitor,RE007 growth inh,Giardia FBPA inh-1,NS1 function inh,Giardia growth,Mammal cell tox,Giardia FBPA inh-2,Rabbit aldolase,GAPDH coupling
COc1ccc(-c2cn3c(n2)sc2cc(C(=O)NCc4cccc(F)c4)ccc23)cc1,1%,x,2%,x,x,x,x,x,x,x,x
COc1ccc(CN2CCN(Cc3ccco3)CC2)cc1OC,-9%,-3%,0%,-26%,13µM*,-4%,-6%[10.4 µM],-6%,0%,8%,8%
Cc1nnc(SCc2cc(=O)[nH]c(=S)[nH]2)s1,x,0%,-22%,17%,7.9µM*,3%,-25%,0%,5%,7%,13%
CCOC(=O)N1CCN(C(=O)CCCn2c(=S)[nH]c3ccsc3c2=O)CC1,-1%,-12%,-6%,37%,16µM*,x,-2%[10.4 µM],16%,-4%,1%,13%
COc1cc(/C=N/Nc2nc(=O)[nH]nc2C)cc([N+](=O)[O-])c1O,-10%,-16%,-7%,-12%,20µM*,4%,u,19%,-15%,-21%,-15%
COc1ccc(OC)c2c1C(=O)c1ccccc1C2=O,-2%,-15%,0%,-8%,u,-6%,x,x,x,x,x
CCNC(=S)N/N=C(\C)c1ccco1,u,1%,-7%,-10%,18µM*,x,6%,-3%,7%,5%,6%
S=c1[nH]nc(CCCc2n[nH]c(=S)o2)o1,0%,0%,u,1%,0.5µM*,6%,15%[38.3 µM],-10%,u,14%,-1%
NC(=S)N/N=C/c1ncc(C(F)(F)F)cc1Cl,14%,3%,0%,-9%,6.3µM*,-39%,3%[10.4 µM],u,-18%,4%,u
COc1ccc2ccccc2c1CN1CCN(C(=O)c2ccco2)CC1,-20%,7%,0%,10%,5%,-29%,x,x,x,x,x
O=C(CN1CCN(c2ccccc2F)CC1)Nc1nnc(C(F)(F)F)s1,34%,3%,3%,4%,-2%,-1%,x,x,x,x,x
Cn1c(O)c(/C=N/Nc2ccccc2)c(=O)n(C)c1=O,-30%,2%,-8%,236%,-22%,x,x,x,x,x,x
O=C(COc1ccc(Cl)cc1)N1CCN(Cc2ccc([N+](=O)[O-])cc2)CC1,-3%,-6%,-10%,-18%,22µM*,x,-8%[10.4 µM],-5%,-2%,2%,8%
CCN(CC)c1ccc(C(=O)O)cc1,6%,-4%,-12%,-16%,-3%,5%,x,x,x,x,x
CCc1nnc(NC(=O)CN2CCN(S(C)(=O)=O)CC2)s1,-10%,7%,0%,5%,u,4%,x,x,x,x,x
O=C(N/N=C/c1ccncc1)c1nc2ccccc2c(=O)[nH]1,0%,2%,8%,1%,11µM*,0%,11%,24%,-9%,-17%,0%
CC(=O)OC[C@@H]1O[C@H](C/C=N\O[C@@H](C)CN2CCCCc3nc(C)c(C)cc32)C=C[C@@H]1OC(C)=O,x,x,x,x,-5%[12.9 µM],x,x,x,x,x,x
CSc1ccc(CCNC(=O)CCCn2c(=O)c3cccn3c3ccccc32)cc1,2%,x,-4%,x,x,x,x,x,x,x,x
